The whole screen tested about 28,000 compounds, of which about 410 (1.5%) were called active. Many of the other results were omitted from the sample, so actives are more common in it than they were. A number with no mark means an inactive call. Cut-off read from the data, not from the text of the source: active = activation above about 52%; inconclusive = no clear call, values can overlap the other calls; inactive = below that.
experiment: mutant p53 pathway re-activators, primary screen, cell-based, SW480, luciferase, single point, HTS (AID 624151); details: SW480 PUMA-promoter luciferase, p53 mutant reactivation; at 9.98 µM; hits give high values

SMILES | activation
Cc1cc(=O)[nH]c(SCCCOc2ccccc2-c2ccccc2)n1 | -15.4%
C[C@@H]1CN([C@@H](C)CO)C(=O)c2c(c3ccccc3n2C)-c2ccccc2CO[C@@H]1CN(C)S(=O)(=O)CC(F)(F)F | 6.74%
O=C(NCc1ccco1)C1CCCN(S(=O)(=O)c2ccccc2)C1 (stereo not drawn) | -15.8%
COc1ccccc1-n1c(N)cc(=O)nc1SCC(=O)Nc1ccc(Br)cc1 | 3.88%
C/C=C/c1cnc2c(c1)C(=O)N([C@H](C)CO)C[C@H](C)[C@@H](CN(C)C(=O)c1cccc(F)c1)O2 | 0.956%
C[C@@H]1CN([C@H](C)CO)S(=O)(=O)c2ccc(C#CC3CC3)cc2O[C@H]1CN(C)C(=O)C1CCCCC1 | -13.7%
Cc1ccc([N+](=O)[O-])cc1NC(=O)CSC1=NCCS1 | -5.18%
C[C@@H]1CN([C@@H](C)CO)S(=O)(=O)c2ccc(C#CC3(O)CCCC3)cc2O[C@H]1CN(C)C(=O)c1ccncc1 | 7.47%
Cc1sc2ncnc(SCC(=O)Nc3ccccc3)c2c1-c1ccccc1 | -11.3%
COc1ccc(OC)c2c1CC(C)(C)N=C2SC | -18.5%
C[C@@H]1CN([C@H](C)CO)S(=O)(=O)c2ccc(-c3cncnc3)cc2O[C@H]1CN(C)C(=O)Cc1ccccc1 | -1.41%
COc1ccc(NC(=O)N(C)C[C@H]2Oc3cc(-c4ccncc4)ccc3S(=O)(=O)N([C@H](C)CO)C[C@H]2C)cc1 | -12.4%
COC(=O)c1cc(OC)c(OC)cc1NC(=O)COc1ccccc1Cl | 10.4%
C/C=C/c1cnc2c(c1)C(=O)N([C@@H](C)CO)C[C@H](C)[C@@H](CN(C)C(=O)C1CC1)O2 | -5.73%
COC(=O)Cc1c(C)nc2nc(COc3ccccc3)[nH]n2c1=O | 10.4%
Cc1csc2nc(SCC(=O)Nc3ccc([N+](=O)[O-])cc3)[nH]c(=O)c12 | 15.6%
COc1ccccc1-c1nnc(SCC(=O)Nc2ccccc2)o1 | 28.3%
Cc1ccc(C(=O)Oc2ccc(C(=O)CSc3nc4ccccc4o3)cc2)cc1 | 45.6%
CC(=O)OC[C@H]1O[C@@H](Oc2c(-c3ccc(O)c(O)c3)oc3cc(O)cc(O)c3c2=O)[C@H](O)[C@@H](O)[C@@H]1O | 7.83%
O=C(CS(=O)(=O)c1ccccc1)Nc1ccc2c(c1)OCCO2 | 61.6% (active)
Cn1nnc(NC(=O)COc2ccc(Cl)cc2Cl)n1 | 70.8% (active)
CCc1cc(C(=O)OC)c(NC(=S)Nc2ccc(OC)cc2[N+](=O)[O-])s1 | 62.7% (active)

SMILES | activation
COc1ccc(NC(=O)C(=O)NCC(=O)Nc2cccc(C(F)(F)F)c2)cc1 | 3.32%
CC(=O)CCc1c(C)[nH]c2ccc(C)cc2c1=O | 14.2%
C[C@H]1CN([C@@H](C)CO)C(=O)c2cc(/C=C/c3ccccc3)cnc2O[C@@H]1CN(C)C(=O)c1ccc(F)cc1 | 5.51%
CC(C)(C)c1ccc(OCC(=O)NCc2ccccn2)c(Br)c1 | 94.5% (active)
COCC#Cc1cnc2c(c1)C(=O)N([C@H](C)CO)C[C@H](C)[C@@H](CN(C)C(=O)Nc1cc(F)ccc1F)O2 | 13.3%
Cn1nc(CC(=O)Nc2ccc3c(c2)oc2ccccc23)c2ccccc2c1=O | -34.2%
C[C@H](CO)N1C[C@H](C)[C@H](CN(C)Cc2cccc(C(=O)O)c2)Oc2ncc(-c3ccccc3F)cc2C1=O | 5.45%
O=C(CSc1nnc2ccc3ccccc3n12)Nc1ccc2c(c1)OCCO2 | 64.7% (active)
COCC#Cc1ccc2c(c1)O[C@H](CN(C)Cc1ccc3c(c1)OCO3)[C@H](C)CN([C@H](C)CO)S2(=O)=O | 12.5%
Cc1ccc(NC(=O)CCCN2C(=O)c3ccccc3C2=O)cc1 | 11.8%
Cc1cc(C)n2nc(SCC(=O)Nc3ccccc3[N+](=O)[O-])nc2n1 | -13.8%
COc1ccc(NC(=O)CSC2CC(=O)N(c3ccc(F)cc3)C2=O)cc1 (stereo not drawn) | -1.05%
CC(=O)Nc1ccc(NC(=O)COc2ccccc2C(=O)Nc2cccc(Cl)c2Cl)cc1 | -38.7%
N#Cc1cc2c(nc1SCC(=O)Nc1ccccc1C(F)(F)F)CCCCC2 | 25.5%
CCOC(=O)c1c(NC(=S)Nc2cnccn2)sc2c1CCCCCC2 | -14.1%
O=C(CSc1nnc(-c2ccncc2)n1-c1ccc(Cl)cc1)Nc1ccc(C(=O)O)cc1 | 7.38%
CCCC#Cc1cnc2c(c1)C(=O)N([C@H](C)CO)C[C@H](C)[C@H](CN(C)S(=O)(=O)c1cn(C)cn1)O2 | 5.56%
COc1ccc(NC(=O)CSc2nncc3ccccc23)c([N+](=O)[O-])c1 | 4.65%
CC(C)(C)c1ccc(OCC(=O)Nc2cccc(NC(=O)c3ccccc3)c2)cc1 | 39.6%
Nc1nnc(SCC(=O)Nc2ccc(F)c(Cl)c2)s1 | -1.2%
COc1ccc(S(=O)(=O)N(C)C[C@H]2OCCCC[C@@H](C)Oc3ccc(NC(=O)NC(C)C)cc3C(=O)N([C@H](C)CO)C[C@H]2C)cc1 | -3.86%
CCCNC(=O)N(C)C[C@@H]1Oc2ncc(-c3cccc(C#N)c3)cc2C(=O)N([C@@H](C)CO)C[C@@H]1C | 2.46%

SMILES | activation
COc1ccc(NC(=O)C(C)N2c3cccc4cccc(c34)S2(=O)=O)c(OC)c1 (stereo not drawn) | -6.27%
COc1cccc(C#Cc2cnc3c(c2)C(=O)N([C@@H](C)CO)C[C@H](C)[C@@H](CN(C)C(C)=O)O3)c1 | 1.26%
COc1c(O)cc2oc(-c3ccc(O)c(O)c3)cc(=O)c2c1O | 89.5% (active)
CCn1c(SCC(=O)Nc2cc(Cl)c(Cl)cc2Cl)nnc1-c1ccccc1Cl | -3.77%
CCOc1csc2nc(C)cc(C)c12 | 7.54%
O=C(COc1ccc2c(=O)c(-c3ccccc3)coc2c1)Nc1ccc(F)cc1 | 5.8%
CS(=O)(=O)N(CC(=O)Nc1cc(C(F)(F)F)ccc1Cl)c1ccccc1Br | -13.9%
C[C@@H]1CN([C@@H](C)CO)S(=O)(=O)c2ccc(/C=C/c3ccccc3)cc2O[C@@H]1CN(C)C(=O)Nc1cc(F)ccc1F | -25.7%
O=C1c2ccccc2C(=O)N1CCCc1nc2ccccc2c(=O)n1-c1nc2ccccc2s1 | 102% (active)
C/C=C/c1ccc2c(c1)O[C@H](CN(C)C(=O)Cc1cccnc1)[C@@H](C)CN([C@H](C)CO)S2(=O)=O | -5.22%
O=C(CSc1nnc(-c2ccncc2)n1-c1ccccc1)Nc1ccc(Cl)c(Cl)c1 | 16.3%
O=C(CSc1nnc(-c2ccccc2F)n1-c1ccccc1)Nc1ccc(Br)cc1 | -2.35%
Cc1nc(SCC(=O)Nc2ccc(C(=O)O)cc2)[nH]c(=O)c1C | -11.8%
Cc1ccc(-c2nnc(SCC(=O)Nc3ccccc3OC(F)F)o2)cc1 | 102% (active)
Cc1ccc(N(CC(O)CN2C(=O)NC(C)(C)C2=O)S(=O)(=O)c2ccccc2)cc1 (stereo not drawn) | 22.6%
N#Cc1c(NC(=O)CCn2cnc3ccccc3c2=O)sc2c1CCCC2 | 4.75%
COCC#Cc1cnc2c(c1)C(=O)N([C@@H](C)CO)C[C@@H](C)[C@H](CN(C)C(=O)c1cnccn1)O2 | 2.72%
Cc1cc(C)cc(OCC(=O)Nc2cccc(-c3nnc(-c4ccccc4)o3)c2)c1 | 90.4% (active)
O=C(CSc1ncnc2sc3c(c12)CCCC3)Nc1ccc(F)c(Cl)c1 | 0.113%
COc1ccc(NC(=O)Cn2cnc3sc(C)c(C)c3c2=O)cc1 | 4.48%
O=C(C[C@H]1C[C@H]2c3cc(NC(=O)Nc4ccccc4F)ccc3O[C@H]2[C@H](CO)O1)NCc1ccccn1 | 3.57%
Cn1c(SCC(=O)Nc2c(Cl)cccc2Cl)nnc1-c1ccc(NC(=O)c2ccc(F)cc2)cc1 | -1.4%

SMILES | activation
Cc1ccc(S(=O)(=O)Nc2ccc3c(c2)C(=O)N([C@H](C)CO)C[C@@H](C)[C@H](CN(C)S(=O)(=O)c2ccc(C)cc2)OCCCC[C@@H](C)O3)cc1 | -37.2%
CCOC(=O)c1c(NC(=O)C(C)Oc2ccc3c(C)cc(=O)oc3c2)sc2c1CCC2 (stereo not drawn) | 18.5%
C[C@@H]1CN([C@@H](C)CO)S(=O)(=O)c2ccc(C#CCC3CCCC3)cc2O[C@H]1CN(C)Cc1ccc(C(=O)O)cc1 | -0.35%
Cc1cc([N+](=O)[O-])nn1CC(=O)NC(C)C | -1.03%
COc1ccc(OC)c(NC(=O)CSc2n[nH]c(-c3ccncc3)n2)c1 | -8.93%
CCOc1ccc(OCC(=O)Nc2cc(C)c(Cl)cc2OC)cc1 | 8.21%
Cc1ccn2c(NC(=O)C(C)(C)Oc3ccc(Cl)cc3)c(-c3ccc(F)cc3)nc2c1 | -19%
O=C(CS(=O)(=O)c1ccccc1)Nc1ccccc1O | 7.6%
C[C@H]1CN([C@@H](C)CO)C(=O)c2cc(C#CCN(C)C)cnc2O[C@H]1CN(C)C(=O)Cc1ccccc1 | -0.24%
C[C@H](CO)N1C[C@H](C)[C@H](CN(C)C(=O)c2cnccn2)Oc2cc(C3=CCCC3)ccc2S1(=O)=O | 3.46%
COc1cc(NC(=O)COc2ccc(Cl)cc2C)c(OC)cc1Cl | 105% (active)
CCCNC(=O)N(C)C[C@H]1Oc2ncc(-c3ccccc3F)cc2C(=O)N([C@@H](C)CO)C[C@H]1C | 1.17%
COc1ccc(OC(C)C(=O)Nc2cccnc2)cc1 (stereo not drawn) | -3.84%
COCC#Cc1ccc2c(c1)O[C@@H](CN(C)Cc1ccccn1)[C@@H](C)CN([C@@H](C)CO)S2(=O)=O | 5.92%
CCc1ccccc1NC(=O)Cn1cnc2scc(-c3ccc(OC)cc3)c2c1=O | -10.3%
COc1ccccc1-c1cnc2c(c1)C(=O)N([C@H](C)CO)C[C@H](C)[C@@H](CN(C)CC1CCOCC1)O2 | 5.27%
COc1ccc(NC(=O)Nc2ccc3c(c2)[C@@H]2C[C@H](CC(=O)N[C@@H](C)c4ccccc4)O[C@@H](CO)[C@@H]2O3)cc1 | -6.79%
Cc1ccnc(NCc2ccc(N(C)C)cc2)c1 | 45.6%
CC(C(=O)Nc1nccs1)C1SC(=O)NC1=O (stereo not drawn) | 1.73%
CCOc1ccc2c(=O)c(Oc3ccccc3Br)coc2c1 | 53.9% (active)
CC(NS(=O)(=O)c1ccc(F)cc1)C(=O)Nc1ccc(I)cc1 (stereo not drawn) | -13.8%
COC(=O)c1c(NC(=S)Nc2ccc(OC)cc2[N+](=O)[O-])sc2c1CCC(C)C2 (stereo not drawn) | 4.27%
